Hits are enriched below; roughly 2.3% of the tested compounds scored in any of these assays.
CHO-K1 Ca antag = nonselective inhibitor or artifact in parental CHO-K1 cells; ATP-induced calcium, Fluo-8 fluorescence; inhibition, % at 3 µM; 360,000 compounds, 0.6% hits; AID 602250;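 active = inhibition above a per-plate cutoff, the plate's mean sample inhibition plus 3 SD, cut at about 24% in these data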
CHRM1 agonist = human M1 muscarinic receptor agonists, primary screen, Fluo-8 calcium fluorescence, CHO-K1 cells, HTS; Muscarinic acetylcholine receptor M1 (Homo sapiens), P11229; CHO-K1 hM1, agonist mode; 0% DMSO, 100% acetylcholine EC100; activation, % at 3 µM; 360,000 compounds, 0.33% hits;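 active = activation above the run's mean compound activation plus 3 SD, cut at about 16% in these data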;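 also: peak over basal fluorescence ratio within a 140 s kinetic read after compound addition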
Target sequence (P11229 whole entry, looked up): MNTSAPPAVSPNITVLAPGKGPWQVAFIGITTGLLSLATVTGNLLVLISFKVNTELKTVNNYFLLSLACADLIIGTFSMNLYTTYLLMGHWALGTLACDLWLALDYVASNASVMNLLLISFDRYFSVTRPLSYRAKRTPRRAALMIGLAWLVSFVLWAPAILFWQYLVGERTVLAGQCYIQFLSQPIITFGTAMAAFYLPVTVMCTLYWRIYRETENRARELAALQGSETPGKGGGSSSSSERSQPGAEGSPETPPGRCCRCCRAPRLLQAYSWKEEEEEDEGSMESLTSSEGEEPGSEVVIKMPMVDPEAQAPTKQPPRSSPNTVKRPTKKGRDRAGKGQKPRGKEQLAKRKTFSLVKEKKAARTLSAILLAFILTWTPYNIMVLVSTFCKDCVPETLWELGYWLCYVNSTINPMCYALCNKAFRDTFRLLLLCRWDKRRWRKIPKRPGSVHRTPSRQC
CHRM1 antagonist = human M1 muscarinic receptor antagonists, primary screen, CHO-K1 cells, Fluo-8 calcium fluorescence, 1536-well | 360,000 compounds, 1.3% hits | CHO-K1 hM1, ACh EC80 antagonist | inhibition, % at 3 µM;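 active = percent inhibition above its own plate's cutoff, namely the mean of that plate's compound wells plus 3 SD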;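 also: peak over basal fluorescence ratio during 140 s after agonist addition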
CHO-K1 Ca ag = counter-screen for M1 agonists: effect in parental CHO-K1 cells | activation, % at 3 µM | 360,000 compounds, 0.48% hits | Fluo-8 calcium fluorescence; scaled to maximal ATP response, vehicle zero | AID 602248, 2012; in the data active = activation above about 15%;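 also: untransfected CHO-K1 host cells lacking M1 receptor as counterscreen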
M1 PAM parental = nonselective calcium activators in parental CHO-K1 cells, primary screen, counter-screen for M1 PAM project, cell-based, Fluo-8 calcium fluorescence, full deck, 1536-well | activation, % at 3 µM | ATP EC20; 0% at ATP EC20, 100% at ATP max | 360,000 compounds, 0.02% hits;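 active = activation above the run cutoff, the mean activation of all test compounds plus 3 SD, cut at about 40% in these data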;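 also: peak over basal fluorescence ratio in a 140 s read after ATP addition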
CHRM1 PAM = human M1 muscarinic receptor positive allosteric modulators, primary screen, CHO-K1 cells, Fluo-8 calcium fluorescence, 1536-well. CHO-K1 hM1, ACh EC20; 0% = ACh EC20, 100% = maximal ACh. 360,000 compounds, 0.088% hits. Muscarinic acetylcholine receptor M1 (Homo sapiens), P11229. AID 588819, 2011. activation, % at 3 µM; in the data active = activation above about 19%, passing the limit was not always enough
Numbers stand for hits; . = inactive.

SMILES	CHO-K1 Ca antag	CHRM1 agonist	CHRM1 antagonist	CHO-K1 Ca ag	M1 PAM parental	CHRM1 PAM
CCOC(=O)Cc1csc(NC(=O)c2ccncc2)n1	.	.	.	.	.	.
CC1=C(C(=O)N(C(C)C)C(C)C)CC(CC(=O)NCCN2CCOCC2)C(=O)N1CCCN1CCCC1=O (stereo not drawn)	26.2	.	.	.	.	.
O=C(Nc1ccc(OC(F)F)c(Cl)c1)Nc1ccc2c(c1)OCO2	27	.	.	.	.	.
CCOC(=O)c1sc(-c2ccc(F)cc2)cc1N	.	.	.	.	.	.
CCOc1ccccc1N1CCN(C(=S)NCc2ccc(Cl)cc2)CC1	.	.	.	18	.	.
N#CC1(NC(=O)COC(=O)C2=COCCO2)CCCCC1	.	23.7	.	19.0	.	.
C=CCN1C(=O)/C(=C/c2ccc(OCC(=O)O)cc2)S/C1=N/c1nccs1	.	.	.	.	.	.
C/C(CC(C)C)=N\NC(=O)Nc1ccccc1	.	.	.	.	.	.
CSc1nc(N)nc2c1ncn2CC(=O)NCCNc1ccc([N+](=O)[O-])cn1	.	.	.	.	.	.
O=C1CCc2cc(S(=O)(=O)Nc3ccc(F)cc3)cc3c2N1CC3	.	.	.	.	.	.
O=C(c1ccco1)N1CCN(C(=O)c2ccc(Br)o2)CC1	.	.	.	.	.	.
CN(C(=O)c1cccc(NC(=O)Cc2ccc(NC(=O)C3CCN(S(=O)(=O)c4cccc([N+](=O)[O-])c4)CC3)cc2)c1)C1CCCCC1	.	.	.	.	.	.
N#CC(C#N)=C1C=C2C=C(N3CCOCC3)CCC2CC1 (stereo not drawn)	.	124.3	57.8	65.5	.	.
O=S(=O)(c1ccccc1)N(CC1CO1)c1ccccc1 (stereo not drawn)	.	.	.	16	.	.
Oc1ccccc1C1=Nc2nc3ccccc3n2C(c2ccccc2)C1 (stereo not drawn)	.	.	.	.	.	.
O=C(NC1(Cc2ccccc2)CCN(Cc2ccc(-c3ccccc3)cc2)C1=O)c1ccccc1 (stereo not drawn)	.	.	37.1	.	.	.
Cc1ccc2nc(SCC(=O)Nc3ccc(F)cc3)nc(=O)n2c1	.	.	.	.	.	.
Cc1cc2nnc(SC(C)C)n2c2ccccc12	.	.	33	.	.	.
CS(=O)(=O)c1ccc(Cl)c(NC(=O)COC(=O)CCN2C(=O)C3CC=CCC3C2=O)c1 (stereo not drawn)	.	.	.	.	.	.
CCN1CCN(CCCN(Cc2ccco2)C(=S)Nc2cccc(Cl)c2C)CC1	.	.	.	.	.	.
OC(CSc1ccccc1)CN1CCN(c2ccc(Cl)cc2)CC1 (stereo not drawn)	.	.	.	.	.	.
CC1CN(S(=O)(=O)c2ccc(C(=O)N(CCCN(C)C)c3nc4c(Cl)cccc4s3)cc2)CC(C)O1 (stereo not drawn)	.	.	.	.	.	.
Cc1ccc(CC(=O)NC2CCSC2=O)cc1 (stereo not drawn)	.	.	.	.	.	.
Cc1cccc(C(=O)OCC(=O)N2CCCC2=O)c1O	.	.	.	.	.	.
CS/C(=N\N(C)C(N)=O)c1ccccc1	.	.	.	15.2	.	.
SMILES	CHO-K1 Ca antag	CHRM1 agonist	CHRM1 antagonist	CHO-K1 Ca ag	M1 PAM parental	CHRM1 PAM
Cn1cccc1C1CCCN1CC(=O)Nc1ccc(C(N)=O)cc1 (stereo not drawn)	.	.	.	.	.	.
CCn1nc(C(=O)Nc2ccccc2N2CCCC2)c2ccccc2c1=O	.	.	.	17	.	.
Cc1sc2ncnc(N3CCC(C(=O)NNC(=O)COc4ccc(Cl)cc4)CC3)c2c1C	.	.	.	.	.	.
COc1cccc(-n2c(SCC(=O)O)nnc2-c2cccnc2)c1	.	.	23	.	.	.
O=C(O)C1CCN(S(=O)(=O)c2ccc(Cl)s2)CC1	.	.	.	.	.	.
CCOC(=O)C1CCCN(c2c(C(=O)c3ccccc3)cnc3ccc(OC)cc23)C1 (stereo not drawn)	.	62	51	.	61	.
Cc1ccc(C(=O)NNC(=O)c2cccc(C)c2)cc1	.	.	.	.	.	.
C#CCOc1ccc2c3c(c(=O)oc2c1)CCCC3	.	.	.	.	.	.
COC(=O)C=C1CCC2C3CCC4=CC(=O)CCC4(C)C3C(=O)CC12C (stereo not drawn)	.	.	.	.	.	.
Cc1cc(S(=O)(=O)N2CCN(c3ccccc3F)CC2)ccc1-n1cnnn1	.	.	.	18	.	.
C=CCn1c(C)c(C(C)=O)c(N2CCN(c3ccccc3)CC2)nc1=S	.	.	89	.	.	.
CCc1ccccc1OCCCCN1CCCCC1	.	.	35.8	.	.	.
CN(C)CCCCOc1ccccc1-c1ccccc1	24	.	18	.	.	.
O=S1(=O)N=C(N2CCCc3ccccc32)c2ccccc21	.	.	.	.	.	.
CC1(C(=O)Nc2ccc3c(c2)OCCO3)CCC(=O)N1CC(F)(F)F (stereo not drawn)	.	.	.	.	.	.
COc1cc(/C=N/N2C(=O)CSC2=S)cc(Br)c1O	.	55	38	48	.	.
CN(CC(=O)Nc1c(Cl)cccc1Cl)C(=O)c1cc(-c2cccs2)nn1-c1ccccc1	.	.	.	.	.	.
CCOC(=O)C1CCCN(C(=O)CSc2ccc(NC(C)=O)cc2)C1 (stereo not drawn)	.	.	.	.	.	.
CCCCC(=O)Nc1ccc(C(=O)NCc2ccncc2)cc1	25	.	.	.	.	.
Cc1nc2c(OCc3ccc(Cl)cc3Cl)cccn2c1N(C)Cc1cccs1	.	.	.	.	.	.
Cc1ccc(Cn2c(SCC(=O)N(C)C3CCS(=O)(=O)C3)nc3ccccc3c2=O)cc1 (stereo not drawn)	.	.	.	.	.	.
CN(C/C=C/c1ccccc1[N+](=O)[O-])Cc1ccccc1	.	.	55	.	.	.
CC(=O)c1cccc(CN2CCC(C(=O)Nc3ccc(Oc4cccnc4)cc3)CC2)c1	.	.	30	.	.	.
